Drawing on PubChem BioAssay AID624053 (National Center for Advancing Translational Sciences (NCATS), 2012), this text covers IC50 for 4 compounds.

The source made the active and inactive calls.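 Rule for the calls: active = neuropeptide S receptor blocker with IC50 at or below 10 µM; inconclusive = IC50 above 10 µM but below 20 µM; inactive = IC50 of 20 µM or more.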

Chain of Neuropeptide S receptor (Homo sapiens) (Q6W5P4 whole entry, looked up): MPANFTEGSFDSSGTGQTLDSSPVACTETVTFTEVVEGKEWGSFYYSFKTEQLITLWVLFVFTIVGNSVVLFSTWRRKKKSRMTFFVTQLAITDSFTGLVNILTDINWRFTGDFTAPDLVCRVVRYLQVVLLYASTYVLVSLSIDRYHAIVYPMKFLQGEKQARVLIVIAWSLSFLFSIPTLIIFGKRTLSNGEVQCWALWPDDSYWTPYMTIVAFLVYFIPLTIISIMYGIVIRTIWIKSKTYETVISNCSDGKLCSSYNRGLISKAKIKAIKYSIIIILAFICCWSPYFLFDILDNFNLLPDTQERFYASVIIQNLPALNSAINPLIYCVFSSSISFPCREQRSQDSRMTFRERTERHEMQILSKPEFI

This assay has as its target Neuropeptide S receptor (Homo sapiens) (UniProt Q6W5P4). Kind of assay: qHTS for Antagonists of the Neuropeptide S Receptor: SAR in ERK. As to conditions: CHO-NPSR cells, NPS-induced pERK1/2 HTRF. From the text:
Neuropeptide S receptor (NPSR), previously known as GPR154, is a recently de-orphanized G protein coupled receptor. Its endogenous ligand is the 20 amino acids peptide Neuropeptide S (NPS). […] NPS and its receptor are found in various tissues. Specifically they are highly expressed in brain areas that have been implicated in modulation of arousal, stress and anxiety. Central administration of NPS in mice produces an unusual profile of activity by inducing wakefulness and arousal, while at the same time suppressing anxiety. Therefore, NPSR may represent a novel drug target for the treatment of sleep and anxiety disorders. To identify NPSR antagonists, we developed a cell-based assay with transfected NPS receptor. NPS can stimulate the production of cAMP as well as release intracellular calcium in Chinese hamster ovary cells stably expressing NPS receptor. This change in intracellular calcium can be detected using a calcium indicator dye on a calcium imaging plate reader system (FDSS). […] Reinscheid et al. have demonstarted that the binding of NPS to NPSR activates the phosphorylation of the MAPK extracellular regulated kinase (ERK). Thus NPSR antagonists of ERK activation should reduce ERK phosphorlyation is a dose dependent manner NIH Chemical Genomics Center [NCGC] NIH Molecular Libraries Probe Production centers Network [MLPCN] MLPCN Grant: DA026210 Assay Submitter (PI): Heilig, Markus Alexander
Intracellular pERK1/2 levels were measured using a time-resolved fluorescence resonance energy transfer (TR-FRET) assay by a HTRF Cellul'erk kit (Cisbio, MA). The CHO cells overexpressing NPSR were seeded at 200 microL/well with 25,000 cells in white, tissue culture treated clear bottom 96-well plates (Greiner Bio-One, NC). Following overnight incubation at 37 masculineC with 5% CO2, the growth medium was replaced with 100 microL /well Opti-MEM medium (ATCC, VA) and incubated at 37 degrees C with 5% CO2 for an additional 4 hours. The compounds prepared in 100% DMSO were added to assay plates at 1 microL/well. The assay plates were incubated for 10 min at 37 degrees C with 5% CO2 and NPS solution (2 nM NPS peptide prepared in the Opti-MEM medium with 0.2 % BSA and 0.005 % Tweeen-20) was then added at 100 microL/well. After a 20 min incubation at 37 degrees C with 5% CO2, the media was aspirated and the place plates were placed on ice for 5 min followed by the addition of 50 microL/well of 1 cell lyses solution. The plates were then incubated at room temperature while gently rocking (for mixing) for 15 min. […] After overnight incubation at room temperature in the dark, the plates were measured using the EnVision plate reader similarly as that of cAMP assay.
What is called IC50 is the concentration that gives 50% inhibition. Regarding `Cc1c(P(=S)(c2ccccc2)c2ccccc2)[n+]2ccccc2n1C/C=C/c1ccccc1`, the IC50 is 9.3 nM (active). Regarding `O=C1OC(c2ccccc2)(c2ccccc2)N2CCN(C(=O)NCc3ccc(F)cc3)CC12` (centres undefined), the IC50 is 15.8 nM (active). As to `COc1ccc(C2c3c(ncn(CCN4CCOCC4)c3=N)Oc3ccc4ccccc4c32)cc1OC` (centres undefined), the IC50 is 59.7 nM (active).

For `CCC(C)(CCN1CCOCC1)N(Cc1cc2ccccc2n(C)c1=O)C(=O)C1CCCCC1` (centres undefined), the IC50 is 9 nM (active).
